Experimental data as given in PubChem BioAssay.
Several values for one entry are separate records, joined by “and”; a condition that tells them apart may be missing. Equal values may be shown once. Activity calls are given as the source filed them.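 The calls were made as follows, unless noted: active = thallium flux through the channel raised or lowered by more than 3 SD from vehicle-only wells, actives on both sides; inactive = the rest.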

Assays:
[1] = Wnt pathway potentiators raising nuclear beta-catenin – imaging, WNT3A-conditioned medium, mouse C2C12, NPC library, primary screen (AID 1117326; in the data active = nuclear beta-catenin stimulation mostly above about 4.2%, no sharp cut-off; inactive = mostly below about 10%); conditions: stronger effect = higher value
[2] = stimulators of insulin release from INS-1E, primary screen, cell-based, 5 mM glucose, NPC library (AID 1117329;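 active = compound raises insulin release from rat beta cells at 5 mM glucose, no numeric limit stated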); conditions: rat INS-1E insulin secretion, at 10 µM, stronger effect = higher value
[3] = growth inhibition of GSK3B-pretreated HCT116 cells – cell-based, CellTiter-Glo, 0.2 to 20 µM (AID 1117336;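 active = compounds lowering colon cancer cell viability after pretreatment blocking the GSK3B kinase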); conditions: HCT116 viability after GSK3B inhibitor, at 20 µM, stronger effect = higher value
[4] = inhibition of endothelial tube formation, primary screen, imaging, VEGF stimulated, CD31 staining, tube area, NPC library (AID 1117340;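 active = compound that reduces growth-factor-driven endothelial tube area in a mixed cell culture, no cutoff stated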); conditions: VEGF-stimulated ADSC/ECFC co-culture, at 10 µM, stronger effect = higher value
[5] = GLP1 release stimulators, primary, NCI-H716, NPC library (AID 1117341;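 active = compound raises GLP1 secretion from the human gut endocrine cells, with no numeric limit stated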); conditions: NCI-H716 cells, at 10 µM, stronger effect = higher value
[6] = HCT116 colon cancer cell growth inhibition, primary screen, CellTiter-Glo luminescence, NPC library (AID 1117342;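 active = compounds that lower survival of HCT116 colon cancer cells in the luminescence readout, no numeric limit stated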); conditions: at 20 µM (top of the series)
[7] = reduced SW480 viability measured with CellTiter-Glo, NPC library, primary (AID 1117343;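 active = compounds that lower viability of the colon cancer cells in the luminescence readout, with no numeric limit stated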); conditions: CellTiter-Glo luminescence; at 20 µM (top of the series)
[8] = NPC library primary testing for decreased DLD-1 cell viability via CellTiter-Glo (AID 1117346;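 active = compounds that lower survival of DLD-1 colon cancer cells in the luminescence readout, no cutoff given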); conditions: DLD-1 viability, CellTiter-Glo luminescence; at 20 µM (top of the series)
[9] = target: 6-phosphogluconate dehydrogenase, decarboxylating (Homo sapiens) (UniProt P52209); test: inhibition of human phosphogluconate dehydrogenase – biochemical, recombinant enzyme, NADPH absorbance, primary screen (AID 1159550;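 active = at least 20% inhibition of 6-phosphogluconate dehydrogenase activity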); conditions: recombinant 6PGD, NADPH absorbance 341 nm; at 10 µM; stronger effect = higher value
6-phosphogluconate dehydrogenase, decarboxylating (Homo sapiens), sequence (P52209 whole entry, looked up): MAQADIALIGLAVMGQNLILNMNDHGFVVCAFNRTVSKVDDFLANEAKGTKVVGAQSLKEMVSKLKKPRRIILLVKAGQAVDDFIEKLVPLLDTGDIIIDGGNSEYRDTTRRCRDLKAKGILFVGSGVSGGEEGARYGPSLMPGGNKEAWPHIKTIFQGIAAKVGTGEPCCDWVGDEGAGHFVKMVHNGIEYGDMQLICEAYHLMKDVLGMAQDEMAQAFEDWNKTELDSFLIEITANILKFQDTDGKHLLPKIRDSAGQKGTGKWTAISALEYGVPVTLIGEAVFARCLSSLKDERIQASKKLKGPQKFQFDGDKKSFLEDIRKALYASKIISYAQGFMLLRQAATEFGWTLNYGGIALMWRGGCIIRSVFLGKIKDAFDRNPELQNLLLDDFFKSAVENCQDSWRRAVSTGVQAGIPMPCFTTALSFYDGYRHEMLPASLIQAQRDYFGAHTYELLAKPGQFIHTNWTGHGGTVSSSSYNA

[10] = target: NAD(+) hydrolase SARM1 (Homo sapiens) (UniProt Q6SZW1); test: blocking NAD cleavage by SARM1 SAM-TIR – cell lysate, NAD-Glo luminescence (AID 1508614;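 active = compound whose remaining NAD level is above about 45 nM, limit read from the data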;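 also: higher remaining NAD means stronger inhibition of SARM1 NADase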); conditions: SAM-TIR HEK293T lysate NADase, at 1 µM, stronger effect = higher value
NAD(+) hydrolase SARM1 (Homo sapiens), sequence (Q6SZW1 whole entry, looked up, the tested form may be a part): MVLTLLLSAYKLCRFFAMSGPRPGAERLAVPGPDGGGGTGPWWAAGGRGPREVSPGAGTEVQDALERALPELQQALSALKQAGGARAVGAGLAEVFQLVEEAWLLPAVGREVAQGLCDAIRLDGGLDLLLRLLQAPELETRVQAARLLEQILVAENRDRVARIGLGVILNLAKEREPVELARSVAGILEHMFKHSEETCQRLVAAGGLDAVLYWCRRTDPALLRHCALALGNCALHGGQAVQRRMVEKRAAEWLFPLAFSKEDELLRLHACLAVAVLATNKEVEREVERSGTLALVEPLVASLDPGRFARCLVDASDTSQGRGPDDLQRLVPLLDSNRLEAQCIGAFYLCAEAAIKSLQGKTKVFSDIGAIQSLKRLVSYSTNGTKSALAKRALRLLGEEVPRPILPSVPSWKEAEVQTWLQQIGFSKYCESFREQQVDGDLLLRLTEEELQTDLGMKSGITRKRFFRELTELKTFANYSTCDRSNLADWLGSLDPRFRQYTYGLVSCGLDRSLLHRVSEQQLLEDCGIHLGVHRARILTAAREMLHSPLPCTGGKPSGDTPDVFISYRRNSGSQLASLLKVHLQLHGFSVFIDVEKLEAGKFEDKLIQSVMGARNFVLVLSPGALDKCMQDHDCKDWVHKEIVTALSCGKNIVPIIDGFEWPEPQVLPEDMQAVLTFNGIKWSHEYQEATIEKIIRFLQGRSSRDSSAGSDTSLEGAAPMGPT

[11] = target: Mitogen-activated protein kinase 7 (Homo sapiens) (UniProt Q13164); test: Gal4-ERK5 driven luciferase induction – cell-based, HTS, primary screen (AID 1508626;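 active = luciferase signal above three times the same-plate solvent-only control wells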;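 also: luciferase driven by Gal4-ERK5 fusion binding five Gal4 sites before minimal TATA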); conditions: HeLa Gal4-ERK5 transactivation, 18 h, at 5 µM, stronger effect = higher value
Mitogen-activated protein kinase 7 (Homo sapiens), sequence (Q13164 whole entry, looked up, the tested form may be a part): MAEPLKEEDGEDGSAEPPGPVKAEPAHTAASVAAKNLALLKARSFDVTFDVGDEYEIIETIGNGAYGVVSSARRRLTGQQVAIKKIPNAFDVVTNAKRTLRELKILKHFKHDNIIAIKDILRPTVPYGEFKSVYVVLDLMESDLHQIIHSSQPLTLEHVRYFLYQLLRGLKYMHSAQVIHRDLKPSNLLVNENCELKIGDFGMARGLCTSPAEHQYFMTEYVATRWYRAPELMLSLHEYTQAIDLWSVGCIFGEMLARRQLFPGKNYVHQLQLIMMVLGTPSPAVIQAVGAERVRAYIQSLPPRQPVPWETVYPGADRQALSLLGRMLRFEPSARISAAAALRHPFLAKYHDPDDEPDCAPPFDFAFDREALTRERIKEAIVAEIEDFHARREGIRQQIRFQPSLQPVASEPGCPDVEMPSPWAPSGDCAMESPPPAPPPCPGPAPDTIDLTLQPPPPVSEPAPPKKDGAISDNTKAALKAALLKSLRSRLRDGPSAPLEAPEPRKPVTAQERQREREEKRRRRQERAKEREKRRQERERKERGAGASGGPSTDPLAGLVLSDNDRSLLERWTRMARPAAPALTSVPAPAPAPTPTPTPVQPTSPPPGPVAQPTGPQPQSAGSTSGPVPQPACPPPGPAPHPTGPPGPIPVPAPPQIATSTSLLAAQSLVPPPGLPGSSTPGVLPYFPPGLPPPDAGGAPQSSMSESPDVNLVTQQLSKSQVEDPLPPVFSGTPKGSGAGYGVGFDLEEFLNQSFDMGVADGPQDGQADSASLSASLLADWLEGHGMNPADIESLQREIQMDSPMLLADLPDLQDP

F380Y = test: BK channel mutant inhibitors and activators – cell-based, U2OS BacMam, thallium flux, beta subunits, selectivity assay, profiling panel (AID 1259406); conditions: U2OS BacMam BK variants, at 30 µM;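 also: initial slope of Thallos dye fluorescence rise after thallium is added; log ratio against the mean of 0.3% DMSO vehicle wells on the same plate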
F380Y/beta2Delta = test: as above; conditions: U2OS BacMam BK variants, at 30 µM
[12] = target: Calcium-activated potassium channel subunit alpha-1 (Homo sapiens) + Leucine-rich repeat-containing protein 26 (Homo sapiens) (UniProt Q12791+Q2I0M4); test: as above; conditions: U2OS BacMam BK variants, F380Y/Slo1WT/gamma1, at 30 µM
Calcium-activated potassium channel subunit alpha-1 (Homo sapiens) + Leucine-rich repeat-containing protein 26 (Homo sapiens), sequence (Q2I0M4 whole entry, looked up, one chain of several): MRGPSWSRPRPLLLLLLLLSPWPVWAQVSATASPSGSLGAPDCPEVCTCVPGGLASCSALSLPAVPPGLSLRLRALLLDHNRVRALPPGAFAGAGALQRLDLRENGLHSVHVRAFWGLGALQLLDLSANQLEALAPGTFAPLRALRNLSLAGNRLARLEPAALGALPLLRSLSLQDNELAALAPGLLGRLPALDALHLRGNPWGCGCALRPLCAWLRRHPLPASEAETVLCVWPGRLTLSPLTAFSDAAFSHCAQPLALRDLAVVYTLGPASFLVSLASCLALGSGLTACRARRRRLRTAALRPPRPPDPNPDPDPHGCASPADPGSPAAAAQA

R275C = test: as above; conditions: U2OS BacMam BK variants, at 30 µM
R275C/beta1 = test: as above; conditions: U2OS BacMam BK variants, at 30 µM
R275C/beta2Delta = test: as above; conditions: U2OS BacMam BK variants, at 30 µM
[13] = viability loss with induced miR-34 in A549 – imaging, A549 dox-inducible miR-34, nuclei and caspase counts, primary screen (AID 1347080;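 active = compounds whose cell count with miR-34 switched on is under 0.7 times the count with it off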); conditions: A549 miR-34 inducible, Hoechst nuclei count, 48 h
[14] = MELAS cybrid and Rieske KO viability enhancers – cell-based, MELAS cybrids, Rieske KO mouse fibroblasts, CellTiter-Glo, primary screen (AID 1508586;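 active = mean z-score across replicates of 1.96 or higher in either the MELAS or the Rieske mutant cell line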;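 also: z relative to plate mean and SD of compound and empty wells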); conditions: low glucose
[15] = EMT-state selective cytotoxicity in co-culture – imaging, PC-3E GFP, TEM4-18 mCherry, primary screen (AID 1345086;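 active = compounds killing one labelled cell type while sparing the other, by normalised counts and ratio limits, not self-fluorescent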;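 as to all read-outs here: cells exposed to compound for 72 h before imaging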;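 as to red/green cell ratio (normalised): normalised mesenchymal count divided by normalised epithelial count so high means epithelial killing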); conditions: PC-3E GFP / TEM4-18 mCherry co-culture, imaging cell counts, at 1 µM; for red/green cell ratio (normalised): actives lie on both sides, counts scaled to control wells, 1 = unselective
[16] = stronger effect = lower value, cell number ratio, induced over uninduced
[17] = measured here: relative caspase fold change +Dox/-Dox
[18] = measured here: total cells with miR-34 induction, stronger effect = lower value
[19] = measured here: total cells without miR-34 induction
[20] = MELAS cybrid survival, CellTiter-Glo 48 h, stronger effect = higher value
[21] = Rieske KO mouse fibroblast survival, CellTiter-Glo 72 h
[22] = measured here: epithelial PC-3E GFP cell survival
[23] = measured here: mesenchymal TEM4-18 mCherry cell survival

Cn1c(=O)c2[nH]cnc2n(C)c1=O
0.3%: nuclear beta-catenin stimulation ([1]; stimulation, at 2 µM)
inactive: nuclear beta-catenin stimulation ([1]; at 10 µM) 1.1% | insulin secretion stimulation [2] 0.2% | viability decrease [3] 0.3% | tube area decrease [4] -10.1% | GLP1 secretion stimulation [5] -0.8% | inhibition of viability [6] 6% | viability decrease (inhibition) [7] 20.4% | viability decrease (inhibition) [8] -2.35% | inhibition [9] 4.58% | remaining NAD [10] 10 nM | luciferase signal [11] 96 AU | log fold change Tl+ flux (F380Y) 0.0321 | log fold change Tl+ flux (F380Y/beta2Delta) -0.0514 | log fold change Tl+ flux [12] -0.0341 | log fold change Tl+ flux (R275C) 0.000907 | log fold change Tl+ flux (R275C/beta1) 0.0503 | log fold change Tl+ flux (R275C/beta2Delta) -0.00245

CCOc1ccc2ccccc2c1C(=O)N[C@@H]1C(=O)N2[C@@H]1SC(C)(C)[C@@H]2C(=O)O
9950 and 9060: cell count [13, 18]
0.1%: nuclear beta-catenin stimulation ([1]; stimulation, at 2 µM)
-0.47: z-score [14, 21]
0.823 and 1.09: fold change [13, 17]
9360 and 10500: cell count [13, 19]
inactive: nuclear beta-catenin stimulation ([1]; at 10 µM) -0.5% | insulin secretion stimulation [2] 0.3% | viability decrease [3] -12.1% | tube area decrease [4] -14.5% | GLP1 secretion stimulation [5] -2.2% | inhibition of viability [6] -10.6% | viability decrease (inhibition) [7] 39.8% | viability decrease (inhibition) [8] -29.8% | inhibition [9] -5.14% | fold change [13, 16] 1.06 and 0.86 | z-score [14, 20] 0.661 | remaining NAD [10] 10 nM | luciferase signal [11] 76 AU | log fold change Tl+ flux (F380Y) -0.0205 | log fold change Tl+ flux (F380Y/beta2Delta) -0.0424 | log fold change Tl+ flux [12] 0.0363 | log fold change Tl+ flux (R275C) -0.00323 | log fold change Tl+ flux (R275C/beta1) 0.00845 | log fold change Tl+ flux (R275C/beta2Delta) 0.0249

O=C1[C@H](CC[C@H](O)c2ccc(F)cc2)[C@@H](c2ccc(O)cc2)N1c1ccc(F)cc1
inactive: nuclear beta-catenin stimulation ([1]; at 10 µM) 4.5% | insulin secretion stimulation [2] 6% | viability decrease [3] 20.8% | tube area decrease [4] 19.9% | GLP1 secretion stimulation [5] 7.4% | inhibition of viability [6] 32.6% | viability decrease (inhibition) [7] 10.1% | viability decrease (inhibition) [8] 18% | inhibition [9] -1.06% | z-score [14, 20] -0.744 | remaining NAD [10] 10 nM | luciferase signal [11] 44 AU | log fold change Tl+ flux (F380Y) 0.0275 | log fold change Tl+ flux (F380Y/beta2Delta) 0.0773 | log fold change Tl+ flux [12] 0.0312 | log fold change Tl+ flux (R275C) -0.0195
-0.4%: nuclear beta-catenin stimulation ([1]; stimulation, at 2 µM)
0.307: z-score [14, 21]
active: log fold change Tl+ flux (R275C/beta1) 0.416 | log fold change Tl+ flux (R275C/beta2Delta) 0.12

Nc1nc2ncc(CNc3ccc(C(=O)N[C@@H](CCC(=O)O)C(=O)O)cc3)nc2c(=O)[nH]1
0.5%: nuclear beta-catenin stimulation ([1]; stimulation, at 2 µM)
-0.293: z-score [14, 21]
11600 and 9920 and 12300: cell count [13, 19]
inactive: nuclear beta-catenin stimulation ([1]; at 10 µM) 0.8% | insulin secretion stimulation [2] 2.4% | viability decrease [3] -64.4% | tube area decrease [4] 16.7% | GLP1 secretion stimulation [5] -1.5% | inhibition of viability [6] -2.33% | viability decrease (inhibition) [7] 6.4% | viability decrease (inhibition) [8] -8.5% | inhibition [9] -0.853% | fold change [13, 16] 0.937 and 0.906 and 0.91 | z-score [14, 20] 0.332 | remaining NAD [10] 10 nM | luciferase signal [11] 188 AU | log fold change Tl+ flux (F380Y) -0.0861 | log fold change Tl+ flux (F380Y/beta2Delta) -0.000783 | log fold change Tl+ flux [12] -0.00611 | log fold change Tl+ flux (R275C) -0.0335 | log fold change Tl+ flux (R275C/beta1) 0.00862 | log fold change Tl+ flux (R275C/beta2Delta) 0.0304
10800 and 8990 and 11200: cell count [13, 18]
1.68 and 0.997 and 3.41: fold change [13, 17]

C[C@H]1C[C@@H]2[C@H]([C@@H](O)C[C@@]3(C)[C@H]2CC[C@]3(O)C(=O)CO)[C@@]2(C)C=CC(=O)C=C12
0.739 and 1.35 and 1.33: fold change [13, 17]
-0.286 and 1.09: z-score [14, 21]
7180 and 6410 and 5950: cell count [13, 18]
7490 and 7930 and 7360: cell count [13, 19]
0%: nuclear beta-catenin stimulation ([1]; stimulation, at 2 µM)
inactive: nuclear beta-catenin stimulation ([1]; at 10 µM) -1.3% | insulin secretion stimulation [2] 2.2% | viability decrease [3] -8.4% | tube area decrease [4] -6.1% | GLP1 secretion stimulation [5] 1% | inhibition of viability [6] 2.5% | viability decrease (inhibition) [7] 3.7% | viability decrease (inhibition) [8] -5% | inhibition [9] 12.4% | fold change [13, 16] 0.959 and 0.809 and 0.808 | z-score [14, 20] 0.0891 and -0.0037 | remaining NAD [10] 10 nM | luciferase signal [11] 100 AU | log fold change Tl+ flux (F380Y) 0.00302 | log fold change Tl+ flux (F380Y/beta2Delta) 0.00102 | log fold change Tl+ flux [12] -0.0378 | log fold change Tl+ flux (R275C) -0.0399 | log fold change Tl+ flux (R275C/beta1) -0.0807 | log fold change Tl+ flux (R275C/beta2Delta) 0.0437

c1ccc(-c2ccc(C(c3ccccc3)n3ccnc3)cc2)cc1 (stereo unspecified)
-0.196 and 0.568 and 0.472: z-score [14, 21]
active: viability decrease [3] 99.7% | inhibition of viability [6] 101% | viability decrease (inhibition) [7] 141% | viability decrease (inhibition) [8] 104% | log fold change Tl+ flux (R275C/beta1) 0.164 | log fold change Tl+ flux (R275C/beta2Delta) -0.336
0.5%: nuclear beta-catenin stimulation ([1]; stimulation, at 2 µM)
0.98: normalised cell number [15, 22]
inactive: nuclear beta-catenin stimulation ([1]; at 10 µM) -0.1% | insulin secretion stimulation [2] 0.3% | tube area decrease [4] 23.9% | GLP1 secretion stimulation [5] 8.2% | inhibition [9] 12.4% | red/green cell ratio (normalised) [15] 1.06 | z-score [14, 20] -0.456 and -0.0732 and 0.0643 | remaining NAD [10] 10 nM | luciferase signal [11] 56 AU | log fold change Tl+ flux (F380Y) -0.00418 | log fold change Tl+ flux (F380Y/beta2Delta) 0.0145 | log fold change Tl+ flux [12] 0.0139 | log fold change Tl+ flux (R275C) -0.0477
1.04: normalised cell number [15, 23]

CCCN(CCC)S(=O)(=O)c1ccc(C(=O)O)cc1
-0.203 and 0.258: z-score [14, 21]
0.78: normalised cell number [15, 22]
-0.2%: nuclear beta-catenin stimulation ([1]; stimulation, at 2 µM)
inactive: nuclear beta-catenin stimulation ([1]; at 10 µM) -1.3% | insulin secretion stimulation [2] 0.5% | viability decrease [3] -23.6% | tube area decrease [4] -14.2% | GLP1 secretion stimulation [5] -0.7% | inhibition of viability [6] 12.4% | viability decrease (inhibition) [7] 14.9% | viability decrease (inhibition) [8] -10.5% | inhibition [9] 0.15% | red/green cell ratio (normalised) [15] 1.43 | z-score [14, 20] -0.112 and 0.174 | remaining NAD [10] 10 nM | luciferase signal [11] 80 AU | log fold change Tl+ flux (F380Y) -0.012 | log fold change Tl+ flux (F380Y/beta2Delta) -0.000486 | log fold change Tl+ flux [12] 0.021 | log fold change Tl+ flux (R275C) -0.00526 | log fold change Tl+ flux (R275C/beta1) -0.0021 | log fold change Tl+ flux (R275C/beta2Delta) -0.000317
1.12: normalised cell number [15, 23]
